Most compounds without a hit are left out; they make up all but 19% or so of the library.
TDP1 cell noCPT = qHTS for Inhibitors of human tyrosyl-DNA phosphodiesterase 1 (TDP1): qHTS in cells in absence of CPT; DT40 Tdp1-/- hTDP1 cells, no CPT, ATP luminescence, 48 h; Potency, µM (top dose mostly 46.2 µM), without a hit: top-dose activity change, negative = growth inhibition, most hits filed as inhibitors; 420,000 compounds, 15% hits; also: potency is read from the fitted curve at half-maximal effect; nearly all actives have a fitted effect of over 55% in size
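Luminescent ATP content (CellTiter-Glo) served as the growth readout. Knockout chicken DT40 cells expressing human TDP1 were exposed to compounds without camptothecin for a minimum 48 hr at 37 °C.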
HT1080NT lethal = kills 2HG-producing HT-1080-NT fibrosarcoma cells. HT-1080-NT fibrosarcoma viability, CellTiter-Glo ATP luminescence, 48 h. Potency, µM (titrated, usually from 46.1 µM), without a hit: at the highest dose activity, negative = less viability, usual class: cytotoxic. 360,000 compounds, 1.6% hits;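 also: NT is the 2HG producing partner of a matched IDH1 knockdown line; potency is read from the fitted curve at half-maximal effect; 0% = DMSO-treated cells and -100% = media-only wells without cells; nearly all actives have a fitted effect of over 55% in size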
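HT-1080-NT; 750 cells/well; 5% FBS RPMI; 48 h compound, 37 degrees C; CellTiter-Glo luminescence; curve fitting and curve-class assignment.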
IL1B secr inh = blocks inflammasome-driven IL-1 beta release; THP-1 LPS/ATP IL-1B secretion, AlphaLISA, 16 h; hits give low values; activity change, % at 57.5 µM; 360,000 compounds, 4.7% hits; in the data active = activity change below about -50%; inconclusive = mostly about -30% to -49%
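Secreted IL-1B measured by AlphaLISA bead assay after 16 h compound exposure of THP-1 cells; compounds (final up to 57.5 uM) added 1 h before LPS (250 ng/mL) and ATP (1.25 mM) stimulation; lower signal means less secretion.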
DT40 TDP1 CPT = DT40-hTDP1 cell growth loss with CPT. chicken DT40 Tdp1-/-;hTDP1 cells + 20 nM CPT, ATP luminescence, 48 h. AID 686979. Potency, µM (doses to about 46.2 µM), inactives show at the top dose activity change, negative = growth inhibition, most hits filed as inhibitors. 420,000 compounds, 12% hits; also: potency is read from the fitted curve at half-maximal effect; nearly all actives have a fitted effect of over 55% in size
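Cell growth measured by CellTiter-Glo luminescence after a minimum 48 h, 37 C compound exposure with 20 nM CPT in Tdp1-knockout DT40 cells stably expressing hTDP1, seeded 400/well; qHTS titration format.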
HT1080 IDH1KD tx = toxicity to HT-1080 IDH1 knockdown cells (counter line). AID 686971. HT-1080 IDH1 knockdown viability, ATP luminescence, 48 h. Potency, µM (highest dose often 46.1 µM), inactives show at the highest dose activity, negative = toxicity, hits mostly cytotoxic. 360,000 compounds, 2% hits;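 also: potency is read from the fitted curve at half-maximal effect; 0% = DMSO wells and -100% = cell-free medium wells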
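Viability of IDH1-knockdown HT-1080 fibrosarcoma cells was assessed by CellTiter-Glo after 48 h at 37 °C with titrated compound; concentration-effect curves were classified by fit quality and response size.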
ELG1 repair inh = inhibitors of ELG1-dependent DNA repair in HEK293T cells; HEK293T ELG1-luciferase reporter, luminescence, 16 h; DNA damage induced by 5-fluorouridine; Potency, µM (doses to about 46.1 µM), for inactives: at the top dose activity change, negative = inhibition, actives largely listed as inhibitors; 330,000 compounds, 2.3% hits; AID 504467; also: potency is read from the fitted curve at half-maximal effect; nearly all actives have a fitted effect of over 55% in size
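In this reporter screen, reduction of luminescence relative to DMSO vehicle indicated activity. Compounds and 5-fluorouridine were added together to 2,000 cells per well, incubated for 16 hr at 37 °C, then developed with ONE-Glo.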
The depositor's hits bear a star; ? = inconclusive; · = no result shown; [ ] = remark or other dose. Unless noted, calls follow the shape of the dose curve; as a rule, active = well fitted curve in the direction sought with a large enough effect; inconclusive = small, poorly fitted or top-dose-only effect, or another doubt; inactive = no such curve, though single readings can be large; an effect the other way counts as inactive or inconclusive. Unless noted, % is scaled to controls: 0 for no effect and ±100 for the full control effect.

SMILES	TDP1 cell noCPT	HT1080NT lethal	IL1B secr inh	DT40 TDP1 CPT	HT1080 IDH1KD tx	ELG1 repair inh
CNC(=O)C[C@@H]1C(=O)N(c2ccc(OC)cc2)CC1(C)C	-8%	13%	12	0%	18%	·
Cc1sc(NC(=O)CN2CCCC2)nc1-c1ccc2c(c1)CCN2C(=O)c1ccc(F)cc1	18µM*	-26%	-16	?	?	?
Cc1c(C(=O)NCCSCc2cccc(C(F)(F)F)c2)cnn1-c1ccc(Cl)cc1	?	-15%	-57*	?	?	-3%
CC1CN(C(=O)Nc2ccc(C(=O)NCCc3ccc(Cl)cc3)cc2)c2ccccc2S1 (stereo not given)	?	·	·	-20%	·	·
COc1ccc(CNC(=O)c2c3c(nc4ccccc24)C(=O)N(C2CCCCC2)C3)cc1	15µM*	·	·	12µM*	·	·
Cc1ccc2c(c1)sc1nc(=O)ccn12	?	-16%	-15	?	4%	12%
Cc1cc(C)c2cc(C#N)c(SCC(=O)NCc3ccco3)nc2c1	18µM*	-2%	1	18µM*	-6%	-14%
CC(C)OCc1cc(CN2CCN(c3cccc(C(F)(F)F)c3)CC2)c(O)c2ncccc12	4.6µM*	·	·	4.6µM*	·	·
COc1ccc(C(CNC(=O)C(C)Oc2ccc(Br)cc2)N2CCCCC2)cc1 (stereo not given)	21µM*	4%[9.24 µM]	-6	18µM*	-8%	2%
COc1ccc(C2CC(c3ccccc3)=NN2C(=O)c2cccs2)cc1 (stereo not given)	?	?	-23	23µM*	?	?
Cc1ccc(NC(=O)COc2coc(CN3c4ccccc4CC3C)cc2=O)c(C)c1 (stereo not given)	13µM*	-4%	-1	?	-7%	-26%
Cc1nn(C)c(C)c1Sc1ccc(Br)cc1	?	-9%	11	-25%	-9%	?
CCN1CCN(CCCNC(=O)C2CCCN(c3nc4c(C)cc(C)cc4s3)C2)CC1 (stereo not given)	21µM*	?	-14	23µM*	?	?
S=C(NCc1ccccc1)Nc1cccc2cnccc12	18µM*	-4%	-10	12µM*	?	2.1µM*
CCOc1cc(CN2CCC(n3nccc3NC(=O)C3CC3)CC2)ccc1O	2%	3%	12	2%	11%	11%
COc1ccc(Nc2ncc(C(=O)Nc3cccc(OC)c3)c3ccccc23)cc1	-13%	·	·	?	·	·
C/C(=N\NS(=O)(=O)c1ccccc1)c1ccccc1	0%	5%	0	0%	3%	7%
CN(C)c1ccc(-c2ccc(CCO)cc2)cc1	-19%	·	·	-16%	·	·
CCN(CC)CCCN(Cc1cc2cc3c(cc2[nH]c1=O)OCCO3)C(=O)Nc1ccccc1	?	-9%	-18	?	-14%	15%
COc1cc2c(N3CCN(C(=O)Nc4ccc(OC(C)C)cc4)CC3)ncnc2cc1OCCCN1CCCCC1	21µM*	·	·	?	·	·
CN1CCN(c2ncc3nc(-c4cn(C)c5ccccc45)c(=O)n(C[C@H]4CCCO4)c3n2)CC1	?	·	·	21µM*	·	·
